According to PubChem BioAssay AID652040 (Broad Institute, 2013):
Results with a measured potency or affinity are listed apart. A number with no mark means an inactive call.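 The calls were made as follows: active = falling luciferase signal whose fitted half-maximal concentration is at most twice the top tested dose; inconclusive = flat inhibition between 30 and 70% or a poor curve fit; inactive = the rest.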

Assay: off-target signal loss in HeLa-CEM21 co-culture – HeLa F-luc CTL cells, cherry-picked, counter-screen for HIV-1 Env fusion inhibitor project, dose response (AID 652040);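 also: 0% = median of neutral control wells and -100% = doxycycline 40 µg/mL wells; more negative values mean stronger loss of luciferase signal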
Settings: HeLa-F-luc CTL cells with CEM21, firefly luciferase counterscreen; series mostly up to 35 µM; activity change, negative = inhibition: at the top concentration

Row | SMILES | activity change, negative = inhibition
1 | CCc1ccc(C(=O)CN2C(=O)NC(C)(c3ccc(C)cc3)C2=O)cc1 (configuration not stated) | 39.4%
2 | COCCCn1c(-c2ccc(S(=O)(=O)N3CCOCC3)cc2)csc1=Nc1ccccc1 | 41.7%
3 | COC(=O)c1ccc(C(=O)NC2CCCc3c2cnn3-c2ccc(C)c(C)c2)cc1 (configuration not stated) | 11.9%
4 | Nc1nonc1C(=O)NCCNCc1c(OCc2ccccc2F)ccc2ccccc12 | 49.9%
5 | CCn1c(/C=C/N(C)c2ccccc2)[n+](CC)c2ccc(Cl)cc21 | 17.2%
6 | CC1(C)N=C(N)N=C(N)N1CCCCc1ccccc1 | -18.5%
7 | CCCCn1c(CN(C)Cc2ccccc2)nc2c1c(=O)n(C)c(=O)n2C | 60.9%
8 | O=C1COc2ccc(-c3csc(=Nc4ccc(OC(F)F)cc4)n3CC3CCCO3)cc2N1 (configuration not stated) | 6.16%
9 | COc1ccccc1N/C(N)=N/c1nc(CSc2ccc(C)cc2)cc(=O)[nH]1 | 12.7%
10 | CC1CCN(S(=O)(=O)c2cc(C(=O)N3CCN(c4ccccc4)CC3)ccc2Br)CC1 | 0.151%
11 | O=C(NCCCN1CCc2ccccc2C1)Nc1ccc(Cl)cc1 | 22.3%
12 | CC(=O)C1=C(C)NC(=S)NC1c1ccccc1 (configuration not stated) | 7.35%
13 | COC(=O)[C@@]12CCCN1[C@H](c1ccc(-c3ccc(F)cc3)c(OC)c1)[C@H]1C(=O)N(C)C(=O)[C@H]12 | 2.62%
14 | O=C(Nc1ccc(CN2CCOCC2)cc1)c1ccc(-c2cccc(Cl)c2)o1 | 77.5%
15 | O=C(OCCOc1cccc(Cl)c1)c1cc(S(=O)(=O)N2CCCCC2)ccc1N1CCOCC1 | -3.57%
16 | CCc1nc(N2CCCCC2)c2oc3ccccc3c2n1 | -2.89%
17 | C[C@H](CO)N1C[C@H](C)[C@@H](CN(C)C(=O)NC2CCCCC2)Oc2c(cccc2N(C)C)C1=O | 24.7%
